Reference: PubChem BioAssay (NCATS)
Several values for one entry are separate records, joined by “and”; a condition that tells them apart may be missing. Identical values can stand only once. Records with an inconclusive call do not appear. Activity calls are given as the source filed them. Unless noted, calls come from the whole dose curve; as a rule, active = well fitted curve in the direction sought with a large enough effect; inconclusive = small, poorly fitted or top-dose-only effect, or another doubt; inactive = no such curve, though single readings can be large; an effect the other way counts as inactive or inconclusive.

Columns and labels:
[1] = biological target: Cellular tumor antigen p53 (Homo sapiens) (UniProt P04637); assay: Primary qHTS for small molecule compounds that upregulate eGFP-tagged delta133p53alpha (in N-terminal) cells. (AID 2060322); details: NCI-H358 eGFP-delta133p53alpha fluorescence, 24 h; activation: hits give high values;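 note: 0% = DMSO vehicle and 100% = reference activator; nearly all actives have a fitted effect of over 75% in size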
Procedure, shortened: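 NCI-H358 cells pre-induced 24 h with 10 ng/ml doxycycline to express N-terminal eGFP-delta133p53alpha, then dosed 24 h at 37C without doxycycline; fixed, Hoechst-stained, GFP intensity by laser scanning cytometry, normalized to DMSO (0%) and 57.5 uM 5-azacytidine (100%).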

[2] = biological target: Cellular tumor antigen p53 (Homo sapiens) (UniProt P04637); assay: Primary qHTS for small molecule compounds that upregulate eGFP-tagged delta133p53alpha (in C-terminal) cells. (AID 2060324); details: NCI-H358 delta133p53alpha-eGFP (C-terminal tag), GFP fluorescence imaging, 24 h; series mostly up to 57.5 µM;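 note: 0% = DMSO wells and 100% = 57.5 µM 5-azacytidine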
Procedure, shortened: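 In this qHTS, GFP-tagged delta133p53alpha levels are measured in fixed NCI-H358 cells after 24 h compound exposure at 37 °C. The cells are pre-induced with 100 ng/ml doxycycline, and signal is normalized to DMSO-treated wells as 0%.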

[3] = biological target: Aldehyde dehydrogenase, mitochondrial (Homo sapiens) (UniProt P05091); assay: qHTS for Inhibitors of the Aldehyde Dehydrogenase Family (ALDH2) Validation screens (AID 2061302; active = well fitted inhibition curve with a large enough effect; title and protocol of this record describe different tests;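 note: plate controls were DMSO vehicle for no effect and maximal DPI positive control response for full effect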); details: ALDH inhibition qHTS; series mostly up to 42.6 µM
[4] = biological target: Aldehyde dehydrogenase, mitochondrial (Homo sapiens) (UniProt P05091); assay: qHTS for Inhibitors of the Aldehyde Dehydrogenase Family (ALDH2) Primary screen (AID 2061308); details: ALDH2 enzyme inhibition qHTS, 1536-well; series mostly up to 56 µM;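 note: plate controls were vehicle for no effect and reference inhibitor for full effect; nearly all actives have a fitted effect of over 55% in size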
[5] = biological target: Retinaldehyde dehydrogenase 3 (Homo sapiens) (UniProt P47895); assay: qHTS for Inhibitors of the Aldehyde Dehydrogenase Family (ALDH1A3) Validation screen (AID 2061312); details: ALDH1A3 enzyme inhibition qHTS validation, fluorescence; series mostly up to 84.7 µM; note: % is set by controls: 0 for no effect and ±100 for the full control effect; nearly all actives have a fitted effect of over 45% in size
[6] = biological target: Retinaldehyde dehydrogenase 3 (Homo sapiens) (UniProt P47895); assay: qHTS for Inhibitors of the Aldehyde Dehydrogenase Family (ALDH1A3) Primary screen (AID 2061315); details: ALDH inhibition qHTS; series mostly up to 56 µM;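 note: plate controls were DMSO vehicle for no effect and reference inhibitor for full effect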
[7] = BET inhibitor-based combinations targeting novel dependencies in MECOM-rearranged (r) AML: SET-2 cell line (AID 2202231); details: SET-2 AML cells viability, CellTiter-Glo luminescence, 48 h; viability: hits give low values, concentration not given here; note: nearly all actives have a fitted effect of over 35% in size; note: potency is the fitted concentration of half-maximal effect;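 for viability: plate controls were DMSO treated cells for no effect and wells without cells for full effect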
Procedure, shortened: (§1)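 Viability of cells (500 per well) is scored by luminescent CellTiter-Glo at 48 hr post-dosing. Eleven-point titrations are normalized to DMSO and empty controls and reduced to AUC values.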

[8] = BET inhibitor-based combinations targeting novel dependencies in MECOM-rearranged (r) AML: MV-4-11 cell line (AID 2202233); details: MV-4-11 AML viability, CellTiter-Glo luminescence, 48 h; series mostly up to 46 µM; note: potency is the fitted concentration of half-maximal effect; nearly all actives have a fitted effect of over 45% in size
Procedure, shortened: (§2)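 Using pin-tool transfer, drugs were added in 11 doses to cells (500/well), incubated 48 hr, and assessed with CellTiter-Glo. Z-AUC is a mean-centring transformation applied separately to each screened line.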

[9] = BET inhibitor-based combinations targeting novel dependencies in MECOM-rearranged (r) AML: UCSD-AML1 cell line (AID 2202235); details: UCSD-AML1 AML cells viability, CellTiter-Glo, 48 h; series mostly up to 46 µM; note: nearly all actives have a fitted effect of over 40% in size; note: potency is the fitted concentration of half-maximal effect
Procedure, shortened: as §2

[10] = BET inhibitor-based combinations targeting novel dependencies in MECOM-rearranged (r) AML: AML-191 cell line (AID 2202236; note: nearly all actives have a fitted effect of over 35% in size; note: potency is the fitted concentration of half-maximal effect); details: AML-191 viability, CellTiter-Glo luminescence, 48 h; series mostly up to 46 µM
Procedure, shortened: as §1

[11] = BET inhibitor-based combinations targeting novel dependencies in MECOM-rearranged (r) AML: AML-194 cell line (AID 2202237; note: nearly all actives have a fitted effect of over 40% in size; note: potency is the fitted concentration of half-maximal effect); details: AML-194 (MECOM-r AML) viability, CellTiter-Glo, 48 h; series mostly up to 46 µM
Procedure, shortened: as §1

Chain of Cellular tumor antigen p53 (Homo sapiens) (P04637 whole entry, looked up): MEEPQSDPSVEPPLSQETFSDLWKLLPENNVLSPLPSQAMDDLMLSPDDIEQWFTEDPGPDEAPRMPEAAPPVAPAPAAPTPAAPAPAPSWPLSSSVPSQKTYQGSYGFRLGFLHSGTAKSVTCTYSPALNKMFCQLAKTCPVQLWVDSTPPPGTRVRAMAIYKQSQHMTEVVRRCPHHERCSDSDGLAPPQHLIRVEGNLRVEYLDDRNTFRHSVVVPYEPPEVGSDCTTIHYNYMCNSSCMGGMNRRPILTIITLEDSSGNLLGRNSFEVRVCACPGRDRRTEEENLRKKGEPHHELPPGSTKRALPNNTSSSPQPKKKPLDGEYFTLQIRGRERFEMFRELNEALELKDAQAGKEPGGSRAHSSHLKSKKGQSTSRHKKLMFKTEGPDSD

Clc1ccc(Cn2c(CN3CCCC3)nc3ccccc32)cc1
inactive: activation [1] -13.4% and 2.33% and -45.4% | Potency [2] | Potency [3] | Potency [4] | Potency [5] | Potency [6]
active: Potency [7] 20.9 µM | Potency [8] 20.9 µM | Potency [9] 20.9 µM | Potency [10] 18.6 µM | Potency [11] 20.9 µM

O=c1[nH]c(=O)n([C@H]2C[C@H](O)[C@@H](CO)O2)cc1Br
inactive: activation [1] -16.4% and -22.3% | Potency [2] | Potency [3] | Potency [5]

COc1ccc(Cl)cc1C(=O)NCCc1ccc(S(=O)(=O)NC(=O)NC2CCCCC2)cc1
inactive: activation [1] 3.95% and -3.34% and -19.4% | Potency [2] | Potency [3] | Potency [4] | Potency [5] | Potency [6]

CN(C)C(=O)[C@H](O)[C@H](Cc1ccccc1)NC(=O)c1cc2cc(Cl)ccc2[nH]1
inactive: activation [1] -2.47% and -33.3% and 7.64% | Potency [2] | Potency [3] | Potency [4] | Potency [5] | Potency [6] | viability [7] 95.3% | Potency [9] | Potency [10] | Potency [11]

CCCNC(=O)NS(=O)(=O)c1ccc(Cl)cc1
inactive: activation [1] -9.6% and 2.39% and -46.5% | Potency [2] | Potency [3] | Potency [4] | Potency [5] | Potency [6]
